Source: PubChem BioAssay
Activity calls are given as the source filed them.

Legend:
[1] = test system: Plasmodium falciparum Sir2 (PF13_0152, Sir2A); experiment: Plasmodium falciparum Sir2A binding compounds – biochemical, small-molecule microarray, 635 nm fluorescence, primary screen (AID 1098); details: fluorescence 635 nm, higher = more signal;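 note: score merges spot fluorescence intensity with its signal-to-noise ratio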
[2] = probe aDKK1 binding to arrayed compounds – biochemical, biotinylated probe, 635/667 nm fluorescence, primary screen (AID 1099); details: small-molecule microarray, higher = more signal;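 note: score merges 667nm spot fluorescence with signal to noise across triplicate slides; reference of the scale not given here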
[3] = probe aCHRDL2 binding to arrayed compounds – biochemical, biotinylated probe, 635/667 nm fluorescence, primary screen (AID 1100); details: small-molecule microarray, higher = more signal
[4] = change in splice reporter luminescence, either direction, cell-based, HEK293, spliceosome inhibition project, primary screen (AID 1101); details: HEK293 splicing luciferase reporter, 24 h, higher = more signal, called active from +8 up or from −8 down;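 note: HEK293 cells carrying a splicing-competent luciferase reporter gene; test concentration not given here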
[5] = molecular target: Fibroblast growth factor 10 (Homo sapiens) (UniProt O15520); experiment: compounds binding fibroblast growth factor 10 – biochemical, small-molecule microarray, 635 nm fluorescence, primary screen (AID 1102); details: FGF10 binding, fluorescence 635 nm, higher = more signal
Sequence of Fibroblast growth factor 10 (Homo sapiens) (O15520 whole entry, looked up): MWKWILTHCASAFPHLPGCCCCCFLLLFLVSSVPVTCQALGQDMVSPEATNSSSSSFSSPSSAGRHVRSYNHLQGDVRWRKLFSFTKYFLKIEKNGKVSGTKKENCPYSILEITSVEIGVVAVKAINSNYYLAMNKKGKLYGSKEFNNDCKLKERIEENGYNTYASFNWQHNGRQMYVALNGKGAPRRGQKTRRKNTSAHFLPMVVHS

[6] = test system: glycogen synthase kinase-3 (GSK3A per assay name; protocol says GSK3B); experiment: compounds binding glycogen synthase kinase-3 – biochemical, small-molecule microarray, 635 nm fluorescence, GSK3A, primary screen (AID 1103); details: fluorescence 635 nm, higher = more signal; note: the record names both GSK3A and GSK3B
[7] = molecular target: Epidermal growth factor receptor (Homo sapiens) (UniProt P00533); experiment: compounds binding epidermal growth factor receptor – biochemical, small-molecule microarray, 635 nm fluorescence, primary screen (AID 1104); details: EGFR binding, higher = more signal;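 note: score merges 667 nm emission intensity with spot signal to noise over triplicate slides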
Sequence of Epidermal growth factor receptor (Homo sapiens) (P00533 whole entry, looked up): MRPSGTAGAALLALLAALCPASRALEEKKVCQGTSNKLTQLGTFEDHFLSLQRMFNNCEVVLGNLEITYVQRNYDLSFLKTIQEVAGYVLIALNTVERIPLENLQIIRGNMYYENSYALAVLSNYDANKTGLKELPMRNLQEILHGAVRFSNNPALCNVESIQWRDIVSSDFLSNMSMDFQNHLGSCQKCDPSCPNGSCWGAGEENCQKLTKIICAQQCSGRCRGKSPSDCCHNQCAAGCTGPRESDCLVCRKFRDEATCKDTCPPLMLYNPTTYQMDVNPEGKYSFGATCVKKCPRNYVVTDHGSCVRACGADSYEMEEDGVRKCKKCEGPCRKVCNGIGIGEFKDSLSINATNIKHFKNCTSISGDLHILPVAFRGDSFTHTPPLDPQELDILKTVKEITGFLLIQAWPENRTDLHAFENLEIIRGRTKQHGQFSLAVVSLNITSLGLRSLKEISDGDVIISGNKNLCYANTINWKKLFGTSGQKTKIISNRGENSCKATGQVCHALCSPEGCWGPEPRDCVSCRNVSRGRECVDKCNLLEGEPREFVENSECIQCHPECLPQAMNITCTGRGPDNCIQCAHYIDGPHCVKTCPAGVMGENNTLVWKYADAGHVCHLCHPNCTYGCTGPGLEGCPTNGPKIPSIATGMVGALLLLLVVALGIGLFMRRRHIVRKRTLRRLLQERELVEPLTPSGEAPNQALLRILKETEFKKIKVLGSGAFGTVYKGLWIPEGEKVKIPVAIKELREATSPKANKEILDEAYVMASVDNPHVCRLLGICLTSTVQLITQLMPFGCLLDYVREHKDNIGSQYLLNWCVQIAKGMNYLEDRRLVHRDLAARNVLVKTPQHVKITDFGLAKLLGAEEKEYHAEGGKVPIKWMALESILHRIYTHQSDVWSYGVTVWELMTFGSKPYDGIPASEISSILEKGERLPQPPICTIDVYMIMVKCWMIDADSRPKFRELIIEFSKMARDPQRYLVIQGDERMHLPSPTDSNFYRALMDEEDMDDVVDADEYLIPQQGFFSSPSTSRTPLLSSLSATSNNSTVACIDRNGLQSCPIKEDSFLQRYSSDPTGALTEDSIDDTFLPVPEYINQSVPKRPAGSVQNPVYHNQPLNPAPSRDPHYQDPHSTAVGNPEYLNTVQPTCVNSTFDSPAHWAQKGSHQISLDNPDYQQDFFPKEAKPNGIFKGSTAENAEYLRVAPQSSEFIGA

[8] = molecular target: Follistatin-related protein 3 (Homo sapiens) (UniProt O95633); experiment: compounds binding follistatin-related protein 3 – biochemical, small-molecule microarray, 635 nm fluorescence, primary screen (AID 1105); details: FSTL3 binding, higher = more signal;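 note: score merges emission near 667 nm and signal to noise per printed spot across three slides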
Sequence of Follistatin-related protein 3 (Homo sapiens) (O95633 whole entry, looked up): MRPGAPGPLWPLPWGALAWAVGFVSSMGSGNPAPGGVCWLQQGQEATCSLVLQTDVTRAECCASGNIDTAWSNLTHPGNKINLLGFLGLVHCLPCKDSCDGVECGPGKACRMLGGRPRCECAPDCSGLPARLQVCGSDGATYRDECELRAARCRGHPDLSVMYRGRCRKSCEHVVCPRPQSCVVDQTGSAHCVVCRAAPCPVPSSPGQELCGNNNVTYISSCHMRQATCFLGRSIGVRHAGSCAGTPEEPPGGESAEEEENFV

[9] = molecular target: Dickkopf-related protein 1 (Homo sapiens) (UniProt O94907); experiment: small molecules binding DKK1 protein – biochemical, small-molecule microarray, 635 nm fluorescence scan, primary screen (AID 1106); details: higher = more signal;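 note: score merges emission near 667 nm with signal to noise over three replicate slides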
Sequence of Dickkopf-related protein 1 (Homo sapiens) (O94907 whole entry, looked up): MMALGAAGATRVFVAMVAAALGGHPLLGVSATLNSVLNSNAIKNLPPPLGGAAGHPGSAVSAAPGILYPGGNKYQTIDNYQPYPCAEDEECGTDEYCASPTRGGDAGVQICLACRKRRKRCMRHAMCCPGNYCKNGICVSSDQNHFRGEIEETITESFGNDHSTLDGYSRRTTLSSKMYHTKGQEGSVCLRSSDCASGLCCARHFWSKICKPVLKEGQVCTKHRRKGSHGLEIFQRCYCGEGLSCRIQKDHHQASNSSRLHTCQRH

[10] = test system: Inhibin beta A chain (activin A); experiment: small molecules binding activin A – biochemical, small-molecule microarray, 635 nm fluorescence scan, primary screen (AID 1107); details: INHBA, higher = more signal;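 note: mouse activin A protein probed at 4.33 µg/mL on printed slides; score merges bound-protein fluorescence near 667 nm with spot signal-to-noise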

Compound	composite z-score [1]	composite z-score [2]	composite z-score [3]	z-score [4]	composite z-score [5]	composite z-score [6]	composite z-score [7]	composite z-score [8]	composite z-score [9]	composite z-score [10]
COC(=O)[C@@]1(Cc2ccc(F)cc2)[C@H]2c3cc(C(=O)N(C)C)n(Cc4nc5ccccc5[nH]4)c3C[C@H]2CN1C(=O)c1ccccc1	1.62	0.69	0.969	-1.62 (inactive)	0.63	-0.136	0.314	0.296	-0.419	0.538
O=C1C2C=CC(C(O)C(c3ccccc3)c3ccccc3)N(n3cnnc3)C2C(=O)N1Cc1ccccc1 (stereo not given)	0.55	-0.0184	0.571	0.00252 (inactive)	1.25	1.07	-1.18	0.439	1.24	0.581
COc1ccc([Si](C)(C)[C@H]2[C@H](CCO)O[C@@]3(C(=O)N(C)c4c(Br)cc(C)cc43)[C@@H]2C)cc1	0.717	-0.0044	0.202	4.6 (inactive)	0.333	0.223	0.127	0.4	0.0138	0.449
C=CCC(OC(C)=O)[C@@H]1[C@@H](N(Cc2ccc(-c3ccccc3)cc2)C(=O)Cc2ccc(F)cc2)c2cc(OCCCO)ccc2N1C(=O)c1ccc(-c2ccccc2)cc1 (stereo not given in full)	0.152	-0.0501	0.216	-2.23 (inactive)	0.152	-1.02	-0.376	0.268	-0.282	0.778
C=CCOC(=O)[C@@H]1[C@H]2C(=O)O[C@H](c3ccccc3)[C@H](c3ccccc3)N2[C@H](c2ccc(OCCOC(=O)[C@@H]3C[C@@H]4C(=O)N[C@@H](CCCCN(C)C)C(=O)N4[C@@H]3c3ccc(O)cc3)cc2)[C@@]12C(=O)Nc1ccc(I)cc12	1.14	-0.0242	0.0749	-0.0143 (inactive)	0.767	1.13	1.01	1.04	1.11	0.347
CC1CC/C=C\[C@H]2OC34C=CCN(Cn5nnc6ccccc65)C(=O)[C@H]3N(C(CO)C(C)C)C(=O)[C@@H]4C2C(=O)O1 (stereo not given in full)	0.868	-0.165	0.547	0.209 (inactive)	-0.103	-0.108	-0.675	-0.551	-0.877	0.459
OC([C@@H]1CC(c2ccccc2)=NO1)[C@H]1CC(c2ccccc2)=NO1 (stereo not given in full)	-0.345	-0.29	-0.136	-0.247 (inactive)	0.0725	-0.453	-0.29	0.031	0.446	0.672
O=C1NC(=O)C2C1C=CC(C(O)C(c1ccccc1)c1ccccc1)N2Nc1ccc(Cl)cc1Cl (stereo not given)	0.496	0.824	1.11	1.44 (inactive)	0.554	0.0932	-0.261	0.908	-0.737	0.974
[N-]=[N+]=NCc1ccccc1C[C@]1(C(=O)N2CCOCC2)N=C(c2ccc(OCCCO)cc2)O[C@H]1c1ccccc1N=[N+]=[N-]	1	0.873	0.93	-0.928 (inactive)	1.31	1.33	0.466	1.37	0.234	0.878
CCCN1C(=O)[C@]2(CCS(=O)(=O)c3ccccc3)N=C(c3ccc(OCCCO)cc3)O[C@@H]2c2ccccc21	1.19	0.0947	0.766	-0.707 (inactive)	0.533	1.32	0.0338	1.05	0.125	0.916
CN(C)CCCNC(=O)[C@@]1(C)c2ccccc2C(=O)N(Cc2cc(F)cc(C(F)(F)F)c2)[C@H]1c1ccc(CO)cc1	1.34	-0.226	0.682	-0.249 (inactive)	-1.23	-0.465	-1.63	-1.19	-0.878	0.376
COCCOC(=O)N1C(=O)[C@@]2(c3cc(C#CCCO)ccc31)[C@H](C(=O)N1CCc3cc(OC)c(OC)cc3C1)[C@H]1C(=O)O[C@H](c3ccccc3)[C@H](c3ccccc3)N1[C@@H]2c1ccc(O)cc1	1.58	0.0869	0.43	-0.341 (inactive)	1.06	1.29	0.413	0.81	0.547	-0.132
[N-]=[N+]=NCc1ccccc1[C@@H]1OC(c2ccc(OCCCO)cc2)=N[C@]1(CCS(=O)(=O)c1ccccc1)C(=O)NCCN1CCOCC1	0.916	0.934	0.952	-0.406 (inactive)	1.42	1.05	0.778	1.46	0.535	0.745
COc1ccc(C(=O)Nc2cccc(CN3C(=O)[C@]4(O[C@H](CCO)[C@@H]([Si](C)(C)c5ccc(OC)cc5)[C@@H]4C)c4ccccc43)c2)cc1	1.44	0.541	0.223	1.3 (inactive)	0.691	0.901	0.0077	0.742	0.331	1.26
COC(=O)[C@@]1(Cc2ccccc2)[C@H]2c3cc(C(=O)N4CCCC4)n(Cc4nc5ccccc5[nH]4)c3C[C@H]2CN1C(=O)c1ccccc1	0.844	1.1	1.36	-1.52 (inactive)	0.0471	1.19	-0.361	1.09	-0.137	0.831
CN1C(=O)C2C=CC(C(O)Cc3ccccc3)N(Nc3ccccc3)C2C1=O (stereo not given)	0.36	0.645	0.898	-0.00929 (inactive)	0.235	-0.442	-0.389	-0.0978	-0.549	0.437
O=C1O[C@H](c2ccccc2)[C@H](c2ccccc2)N2[C@H]1[C@@H](C(=O)Nc1nc3ccccc3s1)[C@]1(C(=O)Nc3ccc(C#CC4(O)CCCCCC4)cc31)[C@H]2c1ccc(OCCO)cc1	1.17	0.507	0.531	0.053 (inactive)	1.24	1.02	0.662	0.714	0.525	0.523
CN1C(=O)C2C=CC(C(O)C3=C[C@H]4C[C@@H](C3)C4(C)C)N(Nc3ccccc3)C2C1=O (stereo not given in full)	0.46	0.462	0.63	0.757 (inactive)	0.944	0.776	0.356	1.19	0.109	1.42
N#Cc1ccc(NN2C(C(O)c3c(F)cccc3Cl)C=CC3C(=O)N(c4ccccc4)C(=O)C32)cc1 (stereo not given)	1.08	1.42	1.19	0.615 (inactive)	0.922	0.943	0.143	1.12	0.125	0.5
COc1cc2c(cc1O)C=[N+](Cc1cccc(OC(F)(F)F)c1)CC2	0.674	-0.084	0.39	-0.663 (inactive)	-0.0931	-0.104	0.128	0.534	0.141	0.994
C=CC[C@@]1(C(=O)NCc2ccccc2)N=C(c2ccc(OCCCO)cc2)O[C@@H]1c1ccccc1N=[N+]=[N-]	0.888	0.925	1.02	-1.35 (inactive)	1.22	-0.119	-0.104	0.751	-0.295	0.817
CN(C)C(=O)[C@@]1(Cc2ccccc2CN=[N+]=[N-])N=C(c2ccc(OCCCO)cc2)O[C@H]1c1ccccc1	1.67	-0.274	1.01	0.249 (inactive)	1.21	0.585	-0.333	-0.283	-0.766	0.823
NCCCCCNC(=O)[C@@H]1C[C@@H]2C(=O)N[C@@H](Cc3ccccc3)C(=O)N2[C@@H]1c1cccc(OCCO)c1	1.14	0.53	0.359	-0.0581 (inactive)	0.519	0.232	-0.235	-0.374	0.378	0.619
O=C1C2C=CC(C(O)c3c(F)cccc3Cl)N(Nc3ccccc3)C2C(=O)N1c1ccccc1 (stereo not given)	0.741	0.532	0.256	-0.00944 (inactive)	0.581	1.3	0.271	1.34	0.236	0.672
[N-]=[N+]=NCc1ccccc1C[C@@]1(C(=O)NCC(O)CO)N=C(c2ccc(OCCCO)cc2)O[C@@H]1c1ccccc1N=[N+]=[N-] (stereo not given in full)	0.991	1.03	1.38	0.561 (inactive)	1.01	0.364	-0.0087	0.348	-0.504	1.2
COC(=O)[C@@]1(Cc2ccccc2)[C@H]2c3cc(C(=O)N4CCCC4)n(CC4CC4)c3C[C@H]2CN1C(=O)c1ccccc1	1.23	1.48	1.16	-2.08 (inactive)	0.596	1.29	0.436	1.17	-0.23	1.16
COCCOC(=O)N1C(=O)[C@@]2(c3cc(C#Cc4ccc(OC)cc4)ccc31)[C@H](c1ccccc1OCCO)N1[C@H](c3ccccc3)[C@H](c3ccccc3)OC(=O)[C@H]1[C@@H]2C(=O)N1CCN(c2ncccn2)CC1	0.864	-0.0148	0.116	-0.0173 (inactive)	0.743	0.806	0.339	0.369	0.27	0.345
